# Assay results from PubChem BioAssay (NCI).
# About 83,000 compounds went through this panel and 20% of them were active in at least one assay; those are over-represented in the sample as a whole.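 Assay: single dose, 48 h. Readout: percent growth (0 = no net growth; negative = cell death). Active: <10.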 Values without a mark were called inactive. The source made the active and inactive calls.
# Legend:
# Assay in all cases: NCI-60 one-dose screen, 48 h (100 = growth as untreated, 0 = no growth, -100 = all killed)
# Details in all cases: 10 µM unless noted
# MOLT-4 leukemia = system: MOLT-4 leukemia
# SR leukemia = system: SR leukemia
# RPMI-8226 leukemia = system: RPMI-8226 leukemia
# OVCAR-8 ovarian = system: OVCAR-8 ovarian
# OVCAR-5 ovarian = system: OVCAR-5 ovarian
# OVCAR-4 ovarian = system: OVCAR-4 ovarian
# SK-OV-3 ovarian = system: SK-OV-3 ovarian
# IGROV1 ovarian = system: IGROV1 ovarian
# OVCAR-3 ovarian = system: OVCAR-3 ovarian
# HS 578T breast = system: HS 578T breast
# NCI/ADR-RES ovarian = system: NCI/ADR-RES ovarian
# T-47D breast = system: T-47D breast
# BT-549 breast = system: BT-549 breast
# MDA-MB-435 melanoma = system: MDA-MB-435 melanoma
# SW-620 colon = system: SW-620 colon
# MCF7 breast = system: MCF7 breast
# HCT-116 colon = system: HCT-116 colon
# HCC-2998 colon = system: HCC-2998 colon
# KM12 colon = system: KM12 colon
Compound,growth (MOLT-4 leukemia),growth (SR leukemia),growth (RPMI-8226 leukemia),growth (OVCAR-8 ovarian),growth (OVCAR-5 ovarian),growth (OVCAR-4 ovarian),growth (SK-OV-3 ovarian) [%],growth (IGROV1 ovarian),growth (OVCAR-3 ovarian),growth (HS 578T breast),growth (NCI/ADR-RES ovarian),growth (T-47D breast),growth (BT-549 breast),growth (MDA-MB-435 melanoma),growth (SW-620 colon),growth (MCF7 breast),growth (HCT-116 colon),growth (HCC-2998 colon),growth (KM12 colon)
CCCOC(=O)N[C@H]1CCc2c(Br)c(OC)c(OC)c(OC)c2-c2ccc(SC)c(=O)cc21,10.7%,3.3% (active),-9.16% (active),13.4%,36.7%,32.6%,40.8,10.9%,-16.8% (active),1.06% (active),10.4%,51.5%,2.53% (active),-49.4% (active),15.3%,10%,-12.6% (active),16.2%,-15.7% (active)
CC[C@H](C)[C@H](NC(=O)[C@H]1CCCCN1C)C(=O)N(C)[C@H](C[C@@H](OC(C)=O)c1nc(C(=O)N[C@@H](Cc2ccccc2)C[C@H](C)C(=O)OC)cs1)C(C)C,4.63% (active),-7.13% (active),27.5%,16.4%,58.1%,51.5%,41,25.9%,-0.916% (active),33.8%,-4.28% (active),81%,-35.7% (active),-35.3% (active),45.4%,12.9%,4.25% (active),10.8%,2.43% (active)
Clc1cccc(N2COOC3(OOC2)C2CC4CC(C2)CC3C4)c1,77.8%,37.7%,53.8%,58.1%,84.3%,95.3%,98.1,-54.4% (active),19.2%,88.6%,44.4%,69.4%,88%,73.3%,95.5%,93.1%,88.2%,98.1%,65.7%
CC(=O)[O][Hg][c]1c(N)c(C)cc(C)c1F,-11.2% (active),-11.2% (active),-12.3% (active),-29.5% (active),47.3%,42%,69.8,-32.7% (active),-45.8% (active),26.8%,74.6%,-20% (active),-14% (active),-60.5% (active),-19.5% (active),-5.09% (active),25.7%,93.7%,81.4%
COC1OC(CO)C(O)C(O)[CH]1[Hg][O]C(C)=O (stereo not drawn),91.1%,64.3%,104%,103%,102%,95.6%,117,86.9%,75.9%,89.8%,92.4%,63.8%,103%,93.7%,89%,53.2%,102%,106%,94.5%
C=CC12CCN(CC1)C(C(O)c1ccnc3ccc(OC)cc13)C2 (stereo not drawn),67.8%,37.1%,4.37% (active),92.3%,88.4%,76.9%,89.2,81.4%,93.7%,90.4%,91.8%,82.5%,103%,56.5%,88.9%,66.5%,60.5%,-34.8% (active),
Cn1cc(-c2csc(-c3cn(CCN4CCOCC4)c4ccc(F)cc34)n2)c2cccnc21,4.03% (active),33.7%,0.0619% (active),4.93% (active),75.3%,30.5%,78.7,21%,32.3%,60.4%,5.84% (active),-17.7% (active),10.8%,32.2%,44.9%,8.93% (active),36.9%,86.7%,22.3%
CCCCCCC(=O)NC1=C(N2CC2)C(=O)C(NC(=O)CCCCCC)=C(N2CC2)C1=O,49%,40.7%,56.1%,32%,93%,30.9%,39.8,20.3%,-53.4% (active),88.2%,60.1%,11.4%,28%,13.4%,56.9%,19.1%,-14.1% (active),53.9%,48.8%
COc1cc(/C=N/C2=C(C#N)C(c3ccco3)c3c(c4cc(C)ccc4oc3=O)O2)cc(OC)c1OC (stereo not drawn),106%,74.8%,101%,101%,105%,97.6%,92.6,83.1%,91.4%,64.3%,96.3%,88.2%,91.1%,26.1%,81.7%,70.1%,84.9%,109%,81.4%
COC(=O)[C@@H](C)C[C@H](Cc1ccccc1)NC(=O)c1cccc([C@@H](C[C@H](C(C)C)N(C)C(=O)[C@@H](NC(=O)[C@H]2CCCCN2C)C(C)C)OC(C)=O)n1,11.5%,8.11% (active),22.4%,11.4%,35.6%,38.9%,28.7,26.8%,-31.3% (active),26.3%,14.6%,47.1%,-12.5% (active),-32.2% (active),22%,21.3%,2.54% (active),2.68% (active),7.8% (active)
COc1ccc(S(=O)(=O)N(Cc2ccc3c(c2)C=CC(C)(C)O3)c2ccccc2)cc1OC,74.4%,75.9%,46.2%,79.9%,103%,70.6%,90.7,75.6%,74.3%,91.1%,68.7%,55.1%,54%,87.3%,87.1%,50.7%,63%,73.6%,88.7%
C[C@@]12CC=C3c4nc(Nc5cccc(O)c5)sc4CC[C@]3(C)[C@H]1CC[C@]1(C)C(=O)CC[C@@H]21,5.52% (active),3.61% (active),-13.6% (active),17.9%,110%,52.1%,37.3,-12.1% (active),-3.79% (active),7.41% (active),78.9%,-8.55% (active),17.4%,42.6%,-4.13% (active),-25.9% (active),-23.7% (active),81.5%,34.7%
COc1cc2ncnc(Nc3ccc(F)c(Cl)c3)c2cc1OCC(=O)N1CCN(C)CC1,81.2%,74.5%,90.5%,90%,78.4%,79.5%,13.7,48.2%,78.2%,93.4%,86.7%,70%,89.6%,102%,105%,80.4%,91.3%,102%,96.4%
COC(=O)[C@@H](C)C[C@H](Cc1cn(C)c2ccccc12)NC(=O)c1csc([C@@H](C[C@H](C(C)C)N(C)C(=O)[C@@H](NC(=O)[C@H]2CCCCN2C)C(C)C)OC(C)=O)n1,12.8%,13.2%,10.5%,30.1%,48.7%,50.5%,26.8,26.3%,-11% (active),22.7%,20.7%,67.7%,-15.9% (active),-41.5% (active),26.8%,17.8%,6.08% (active),17.3%,9.11% (active)
O=C(CC1(O)C(=O)N(Cc2ccccc2)c2ccc(F)cc21)c1ccc(C(=O)NCC2CCC3(CC2)OOC2(CCCCC2)OO3)cc1 (stereo not drawn),-48.9% (active),-44.8% (active),-29.7% (active),-30.5% (active),4.61% (active),-32.4% (active),41.1,-38.1% (active),-76.9% (active),-9.82% (active),-48.6% (active),-53.9% (active),-19.7% (active),-80.7% (active),-62.3% (active),7.64% (active),4.47% (active),44.9%,-68.1% (active)
C=CC[n+]1ccc(-c2cc[n+](CC=C)cc2)cc1,88.8%,93.9%,79.9%,61.3%,126%,37.6%,108,13.6%,40.7%,116%,111%,82.1%,109%,104%,114%,89.7%,98.5%,95.4%,65.3%
